Test results as given in ChEMBL document CHEMBL1157539, “Thousands of chemical starting points for antimalarial lead identification” (Nature, 2010).

Assays:
Assay type in all cases: functional
Plasmodium falciparum [1] = assay: GSK_TCMDC: Inhibition of Plasmodium falciparum 3D7 in whole red blood cells, using parasite LDH activity as an index of growth. Test compounds present at 2uM
Plasmodium falciparum [2] = assay: GSK_TCMDC: Inhibition of Plasmodium falciparum Dd2 in whole red blood cells, using parasite LDH activity as an index of growth. Test compounds present at 2uM
HepG2 = assay: GSK_TCMDC: Percent inhibition of human HepG2 cell line. Test compounds present at 10uM.

Row | SMILES | Inhibition (Plasmodium falciparum [1]) [%] | Inhibition (Plasmodium falciparum [2]) [%] | Inhibition (HepG2) [%]
1 | Cc1cc(=NN=CC=Cc2ccccc2)c2cc(F)ccc2[nH]1 | 100 | 36 | 8
2 | CCOc1cc(C(=O)N[C@@H](Cc2ccccc2)[C@H](O)CNC(C)(C)c2cccc(OC)c2)cc(N2CCCS2(=O)=O)c1 | 99 | 99 | 0
3 | Cc1cc(C)c(-c2n[nH]c3c2C(c2cccc(Cl)c2)N(Cc2ccco2)C3=O)c(O)c1 (configuration not stated) | 96 | 89 | 0
4 | COc1cccc2cc(C(=O)N[C@@H](CC(C)C)C(=O)N[C@H](C=NN3CCOC3=O)CC(C)C)oc12 | 90 | 72 | 4
5 | CCOc1ccc2ccccc2c1C(=O)Nc1cc(C)nn1-c1nc(C)cc(=O)[nH]1 | 93 | 86 | 28
6 | Cc1cc(-c2ccc(NC(=O)N3CCc4cc(Br)c(N5CCN(C)CC5)cc43)cc2)ccc1C#N | 99 | 56 | 100
7 | CCCCC1(NC(=O)[C@@H](Nc2ccc(C#N)c3ccccc23)C2CCCCC2)CCCCC1.O=C(O)C(F)(F)F | 91 | 84 | 8
8 | N#Cc1ccc(N2CCN(Cc3cccc(-c4ccc(-c5nc6ccccc6[nH]5)cc4)c3)CC2)nc1.O=C(O)C(F)(F)F | 89 | 40 | 45
9 | Cc1n[nH]c2cc(Nc3ccnc(Nc4ccc(CN5CCOCC5)cc4)n3)ccc12 | 97 | 5 | 22
10 | CN1CCN(c2cc3c(cc2Cl)CCN3C(=O)Nc2ccc(NC(=O)c3ccc(C(F)(F)F)cc3)cc2)CC1.Cl | 100 | 99 | 98
11 | CCN1CCC(N(Cc2ccc(-c3ccc(C(F)(F)F)cc3)cc2)C(=O)CCCCn2c(CCc3cccc(F)c3F)nc(=O)c3ccccc32)CC1 | 90 | 77 | 54
12 | CCOc1ccc(-c2nonc2NC(=O)c2ccc(OC(C)C)cc2)cc1OCC | 100 | 100 | 13
13 | O=C(/C=C/c1ccc(Cl)c(Cl)c1)NCCCCCN1CCC(c2c[nH]c3ccccc23)CC1 | 99 | 7 | 33
14 | CC(=O)OC[C@H]1O[C@@H](C#Cc2ccccc2)[C@H](OC(C)=O)[C@@H](OC(C)=O)[C@@H]1OC(C)=O | 95 | 90 | 5
15 | Cc1cc(Nc2cccc(C(F)(F)F)c2)nc(NCc2ccccc2)n1 | 100 | 95 | 17
16 | Cc1ccc(CNc2ccc3ncc(-c4cccc(C(=O)NCCN(C)C)c4)n3n2)c(C)c1 | 100 | 78 | 97
17 | CCOc1cc2ccccc2cc1CNCCCCCCNCc1cc2ccccc2cc1OCC.CS(=O)(=O)O | 100 | 76 | 99
18 | O=C(O)C(F)(F)F.O=c1[nH]ccc2nc(N[C@@H]3CCCNC3)nc(Nc3ccc(S(=O)(=O)N4CCOCC4)cc3)c12 | 96 | 99 | 13
19 | Cc1cc(Cl)ccc1N(Cc1ccccc1)c1ccnc(Cl)n1 | 97 | 98 | 16
20 | N#Cc1ccc(NC(=O)N2CCCN(CCCCCNC(=O)/C=C/c3ccc(Cl)c(Cl)c3)CC2)cc1 | 100 | 4 | 32

Row | SMILES | Inhibition (Plasmodium falciparum [1]) [%] | Inhibition (Plasmodium falciparum [2]) [%] | Inhibition (HepG2) [%]
21 | CC(C)Nc1nc(NCCc2c[nH]cn2)nc(NCc2cccc3ccccc23)n1 | 90 | 0 | 4
22 | CNC(=O)c1cnc(Nc2ccc(N3CCN(C)CC3)cc2)nc1Nc1ccccc1OC.O=C(O)C(F)(F)F | 100 | 84 | 8
23 | CN1CCN(c2ccnc3ccc(NC(=O)Nc4ccc(-c5ccncc5)c(C(F)(F)F)c4)cc23)CC1 | 99 | 99 | 12
24 | Cc1ccccc1C1CCN(c2ncc(C(=O)Nc3ccccc3)cc2Cl)CC1.O=C(O)C(F)(F)F | 83 | 83 | 29
25 | Nc1c(Cl)cc(C(O)CNCCCCCCOCCc2ccc(CO)s2)cc1Cl.O=C(O)/C=C/C(=O)O (configuration not stated) | 86 | 71 | 1
26 | Cc1cc(=NN=Cc2ccc(Cl)cc2)c2cc(C(F)(F)F)ccc2[nH]1 | 91 | 32 | 0
27 | CC1CCCN1Cc1ccc(-c2ccc3c(=O)cc(CCc4cccc(F)c4F)n(CC(=O)N(C)Cc4ccc(-c5ccc(C(F)(F)F)cc5)cc4)c3n2)cc1.O=C(O)C(O)C(O)C(=O)O (configuration not stated) | 100 | 91 | 0
28 | CCCN1CCN(CCNC(=O)c2cccc(Nc3nccc(Nc4ccc(Oc5ccccc5)cc4)n3)c2)CC1 | 99 | 96 | 56
29 | Cl.Nc1c2c(nc3cc(NC(=O)c4ccc([N+](=O)[O-])cc4)ccc13)CCCC2 | 100 | 58 | 11
30 | Br.Oc1ccc(CCNCCCCCCNCCc2ccc(Cl)cc2)c(Cl)c1O | 100 | 30 | 23
31 | Cc1cccc2nc(-c3cccc(-c4cccc(CNCCN5CCNCC5)c4)c3)[nH]c12.O=C(O)C(F)(F)F | 90 | 0 | 11
32 | Cc1c(-c2ccc(C(=O)NC3CC(C)(C)NC(C)(C)C3)cc2)[nH]c2cc(Cl)c(Cl)cc12 | 98 | 68 | 34
33 | CCOC(=O)c1ccc(NC(=O)N[C@@H](Cc2ccccc2)C(=O)NC2CCN(Cc3ccc(O)cc3)C2)cc1 (some centres not stated) | 95 | 2 | 7
34 | Cc1ccc(-c2ccn(Cc3ccc(OCc4ccccc4)cc3)n2)cn1.Cc1ccc(-c2ccnn2Cc2ccc(OCc3ccccc3)cc2)cn1 | 93 | 92 | 1
35 | N#Cc1cccc(Nc2nccc(NCC(O)c3cccc(C(F)(F)F)c3)n2)c1 (configuration not stated) | 99 | 84 | 4
36 | CC(O)C1CCCCN1C(=O)c1cccc(-c2ccc(-c3nc4ccccc4[nH]3)s2)c1 (configuration not stated) | 100 | 23 | 24
37 | C=CCC(C(=O)Nc1ccnc2ccc(OC)cc12)C1CCN(CCCCCCC)CC1 (configuration not stated) | 86 | 84 | 20
38 | Cc1cc(OCCCN2CCCCC2)ccc1NC(=O)COc1ccc(Cl)cc1C(=O)c1cc(C#N)cc(C(F)(F)F)c1 | 87 | 7 | 23
39 | O=C(Cn1c(CCc2cccc(F)c2F)cc(=O)c2ccccc21)N(Cc1ccc(-c2ccc(C(F)(F)F)cc2)cc1)C1CCN(CCO)CC1.O=C(O)C(O)C(O)C(=O)O | 91 | 84 | 82
40 | c1cncc(CN2CCN(Cc3ccc(-c4ccc(-c5nc6ccccc6[nH]5)s4)cc3)CC2)c1 | 97 | 34 | 32

Row | SMILES | Inhibition (Plasmodium falciparum [1]) [%] | Inhibition (Plasmodium falciparum [2]) [%] | Inhibition (HepG2) [%]
41 | N#Cc1cccc(NC(=O)Nc2ccc3c(c2)CN(Cc2c[nH]c4ncccc24)C3)c1 | 99 | 12 | 0
42 | COc1c(C2CCN(CCCCNC(=O)c3ccc(-c4ccc(NC(=O)C(F)(F)F)cc4)cc3)CC2)ccc2c1CCCC2 | 86 | 33 | 95
43 | CC(C)C[C@H](NC(=O)c1ccc(OCCN2CCOCC2)cc1)C(=O)N[C@H](/C=N/NC(=O)c1ccccc1)CCc1ccccc1 | 98 | 90 | 17
44 | CN(/N=C/C=C/c1ccc(Cl)cc1)c1nc(NCCc2ccc(O)cc2)nc(N2CCNCC2)n1 | 92 | 69 | 14
45 | CC(Nc1nncc(-c2cccc(F)c2)n1)c1ccc(F)cc1 (configuration not stated) | 95 | 89 | 4
46 | COc1cccc2c1CCN(CCN1CCC(CNC(=O)c3ccc(-c4ccc(C#N)cc4)cc3)CC1)C2 | 99 | 98 | 57
47 | CN(C(=O)c1ccc(Br)cc1)c1ccccc1[N+](=O)[O-] | 96 | 0 | 3
48 | COc1cc(Nc2nccc(N3CCC(NC(=O)Nc4ccc5c(c4)OCO5)C3)n2)cc(OC)c1OC (configuration not stated) | 96 | 74 | 9
49 | COc1cc(Br)c(S(=O)(=O)n2cc(CN3CCC(N)CC3)c3cc(Cl)ccc32)cc1OC.O=C(O)C(F)(F)F | 99 | 32 | 27
50 | O=C(Nc1ccc(Cl)cc1)c1ccc(S(=O)(=O)NCC2CCN(CC3CCCCC3)CC2)cc1.O=C(O)C(F)(F)F | 93 | 8 | 40
51 | CCNc1cc(C(=O)N[C@@H](Cc2ccccc2)[C@H](O)CNCCC(C)(C)C)c(F)c(N2CCCCS2(=O)=O)c1.O=CO | 98 | 93 | 2
52 | Cn1c(-c2ccccc2)cc2c3c(N)nc(N)nc3ccc21 | 100 | 30 | 27
53 | COc1ccc2nccc([C@@H](O)CN3CCC(NC(=O)/C=C/c4cc(F)cc(Br)c4)CC3)c2c1 | 95 | 50 | 24
54 | O=C(NC(=S)NCc1ccncc1)c1ccccc1 | 94 | 0 | 0
55 | Cc1ccc(Nc2nc(C)cc(NC3CCN(C)CC3)n2)cc1 | 100 | 21 | 14
56 | Cl.Oc1ccc2c(c1NCC1CCCCC1)CCCC2 | 99 | 99 | 11
57 | Cc1ccc(NC(=O)c2ccnc(N3CCN(c4ccncc4)CC3)c2)cc1F.O=C(O)C(F)(F)F | 94 | 12 | 43
58 | CCN1CCN(c2cc(C)c3cc(NC(=O)c4cccc(OC)c4)ccc3n2)CC1 | 99 | 15 | 5
59 | O=C(Cn1c(CCc2cccc(F)c2F)cc(=O)c2ccccc21)N(CCN1CCCCC1)Cc1ccc(-c2ccc(C(F)(F)F)cc2)cc1.O=C(O)C(O)C(O)C(=O)O | 100 | 59 | 9
